Drawing on PubChem BioAssay (NCATS), this text covers Potency, activity change, negative = lower viability and activity change, negative = inhibition for 39 compounds.

The structures appear in SMILES notation. Results filed as inconclusive are left out. Entries that show only a call come without a potency. Active and inactive are the calls of the source. Unless noted, calls follow the shape of the full dose curve. Starred links: 1 amine or outer side, 2 acyl side, 3 side chain; linkers in the order of their positions; H or OH if unused. Positions of bridges follow the written chain, without caps; N, C: chain ends. Non-standard residues stand in square brackets, D forms with d. Residues, ends and D or L forms follow the SMILES beside them. ξ: configuration not given here. *: point of attachment. ΔAla(3-NHCONH2) = NC(=O)NC=C(N)C(=O)O; X1 = NC1=NCCC(C(N[*:1])C(=O)[*:2])N1; ξβ3hOrn = NCCCC(N)CC(=O)*; Dap = NC[CH](N)C(=O)O

Test system in one assay: not listed separately
Briefly: qHTS for Inhibitors of the Functional Ribonucleoprotein Complex (vRNP) of Lymphocytic Choriomeningitis Arenaviruses (LCMV): Viability assay - alamar blue signal for LCMV Primary Screen (AID 1347085; calls by dose curve; tested in HEK293 reporter line; also: nearly all actives have a fitted effect of over 80% in size). As to conditions: alamar blue viability counter-screen, LCMV vRNP screen cells; series mostly up to 57.5 µM. (In general: In qHTS, concentration-response curves come from the screen itself.)
Consider `CC(C)(O)c1ccccc1CC[C@@H](SCC1(CC(=O)O)CC1)c1cccc(/C=C/c2ccc3ccc(Cl)cc3n2)c1`, for which the Potency result is “inactive”.

Regarding `CC[C@@H](CO)NCCN[C@@H](CC)CO`, the Potency entry was “inactive”.

As to `Fc1ccc([C@@H]2CCNC[C@H]2COc2ccc3c(c2)OCO3)cc1`, the Potency result is “inactive”.

With `Cc1[nH]c(=O)c(C#N)cc1-c1ccncc1`, the Potency result was “inactive”.

For `CN(C)CCOC(c1ccc(Cl)cc1)c1ccccn1` (stereo not drawn), the Potency result is “inactive”.

In the case of `CCOC(=O)c1ncn2c1CN(C)C(=O)c1cc(F)ccc1-2`, the Potency entry is “inactive”.

As to `CO/N=C(\C(=O)N[C@@H]1C(=O)N2C(C(=O)O)=C(CSc3nc(=O)c(O)nn3C)CS[C@H]12)c1csc(N)n1`, the Potency entry was “inactive”.

As to `NCCCC(N)CC(=O)NCC1NC(=O)C(CO)NC(=O)C(N)CNC(=O)C(C2CCN=C(N)N2)NC(=O)C(=CNC(N)=O)NC1=O` (stereo not drawn) (H-[Dap]S[Dap](ξβ3hOrn)[ΔAla(3-NHCONH2)][X1]; lactam 1-C; configuration not given here), the activity change, negative = lower viability was -4.22% [at 0.757 µM] (inactive).

For the compound `CO[C@H]1C=CO[C@@]2(C)Oc3c(C)c(O)c4c(O)c(c(/C=N/N5CCN(C)CC5)c(O)c4c3C2=O)NC(=O)/C(C)=C\C=C[C@H](C)[C@H](O)[C@@H](C)[C@@H](O)[C@@H](C)[C@H](OC(C)=O)[C@@H]1C`, the Potency result was “inactive”.

As to `CN(C)c1cc(NC(=O)CNC(C)(C)C)c(O)c2c1C[C@@H]1C[C@H]3[C@H](N(C)C)C(=O)C(C(N)=O)=C(O)[C@@]3(O)C(=O)C1=C2O`, the Potency entry is “inactive”.

For `CCc1ccc(CCOc2ccc(CC3SC(=O)NC3=O)cc2)nc1` (stereo not drawn), the Potency entry is “inactive”.

For `Clc1ccc(C(c2ccccc2Cl)C(Cl)Cl)cc1` (stereo not drawn), the Potency result is “inactive”.

As for `CN(C)CCC=C1c2ccccc2CCc2ccccc21`, the Potency result was “inactive”.

As to `COc1ccccc1OCC(O)COC(N)=O` (stereo not drawn), the Potency result was “inactive”.

`CN(C)c1ccc(O)c2c1C[C@H]1C[C@H]3[C@H](N(C)C)C(=O)C(C(N)=O)=C(O)[C@@]3(O)C(=O)C1=C2O`: the Potency entry was “inactive”.

In the case of `CNCCCC1c2ccccc2C=Cc2ccccc21`, the Potency entry was “inactive”.

For `CC(C(=O)O)c1cccc(C(=O)c2ccccc2)c1` (stereo not drawn), the Potency result is “inactive”.

Consider `CC(C)C1CCC(C(=O)N[C@H](Cc2ccccc2)C(=O)O)CC1` (stereo partly drawn), for which the Potency entry is “inactive”.

For the compound `CNCC[C@@H](Oc1ccccc1C)c1ccccc1`, the Potency entry was “inactive”.

`CNCCC(Oc1ccc(C(F)(F)F)cc1)c1ccccc1` (stereo not drawn): the Potency result is “inactive”.

Regarding `Cc1oncc1C(=O)Nc1ccc(C(F)(F)F)cc1`, the Potency entry was “inactive”.

As for `CCCCN1C[C@H](O)[C@@H](O)[C@H](O)[C@H]1CO`, the Potency entry is “inactive”.

As to `CN(C)CCc1c[nH]c2ccc(CS(=O)(=O)N3CCCC3)cc12`, the Potency entry is “inactive”.

For `CN1CCC(=C2c3ccccc3C=Cc3ccccc32)CC1`, the Potency entry was “inactive”.

Turning to `Cc1nc2n(c(=O)c1CCN1CCC(c3noc4cc(F)ccc34)CC1)CCC[C@H]2O`, the Potency entry is “inactive”.

As for `O=C1C(=O)c2ccccc2C(O)=C1C1CCC(c2ccc(Cl)cc2)CC1` (stereo not drawn), the Potency result was “inactive”.

Turning to `CNCCCN1c2ccccc2CCc2ccccc21`, the Potency entry was “inactive”.

In the case of `O=P(O)(O)C(O)(Cc1cccnc1)P(=O)(O)O`, the Potency entry is “inactive”.

As to `CO/N=C1\CN(c2nc3c(cc2F)c(=O)c(C(=O)O)cn3C2CC2)CC1CN` (stereo not drawn), the Potency result is “inactive”.

As for `NC(=O)C(c1ccccc1)(c1ccccc1)[C@@H]1CCN(CCc2ccc3c(c2)CCO3)C1`, the Potency result was “inactive”.

In the case of `COc1cc2nc(N3CCN(C(=O)c4ccco4)CC3)nc(N)c2cc1OC`, the Potency entry is “inactive”.

Turning to `NC(=O)OCC(COC(N)=O)c1ccccc1`, the Potency entry was “inactive”.

Consider `COc1ccccc1OCCNCC(O)COc1cccc2[nH]c3ccccc3c12` (stereo not drawn), for which the Potency result was “inactive”.

Regarding `NS(=O)(=O)c1cc2c(cc1Cl)NC=NS2(=O)=O`, the Potency result was “inactive”.

For the compound `C1N2CN3CN1CN(C2)C3`, the Potency result is “inactive”.

Take `CC(=O)O[C@]1(C(C)=O)CC[C@H]2[C@@H]3C=C(C)C4=CC(=O)CC[C@]4(C)[C@H]3CC[C@@]21C`: the Potency entry was “inactive”.

On to `CCCC(=O)Nc1ccc(OCC(O)CNC(C)C)c(C(C)=O)c1` (stereo not drawn), for which the Potency entry is “inactive”.

Regarding `Cc1cccc(Nc2ccccc2C(=O)O)c1C`, the Potency entry was “inactive”.

Take `CCCc1nc2c(C)cc(-c3nc4ccccc4n3C)cc2n1Cc1ccc(-c2ccccc2C(=O)O)cc1`: the Potency entry is “inactive”.

The target of another assay is Nucleoprotein (Lymphocytic choriomeningitis virus (strain Armstrong)) (UniProt P09992). Briefly: qHTS for Inhibitors of the Functional Ribonucleoprotein Complex (vRNP) of Lymphocytic Choriomeningitis Arenaviruses (LCMV): LCMV Primary Screen - GLuc reporter signal (AID 1347086). Also: nearly all actives have a fitted effect of over 70% in size. Conditions: LCMV minigenome vRNP cell assay, Gaussia luciferase reporter; series mostly up to 57.5 µM.
Chain of Nucleoprotein (Lymphocytic choriomeningitis virus (strain Armstrong)) (P09992 whole entry, looked up): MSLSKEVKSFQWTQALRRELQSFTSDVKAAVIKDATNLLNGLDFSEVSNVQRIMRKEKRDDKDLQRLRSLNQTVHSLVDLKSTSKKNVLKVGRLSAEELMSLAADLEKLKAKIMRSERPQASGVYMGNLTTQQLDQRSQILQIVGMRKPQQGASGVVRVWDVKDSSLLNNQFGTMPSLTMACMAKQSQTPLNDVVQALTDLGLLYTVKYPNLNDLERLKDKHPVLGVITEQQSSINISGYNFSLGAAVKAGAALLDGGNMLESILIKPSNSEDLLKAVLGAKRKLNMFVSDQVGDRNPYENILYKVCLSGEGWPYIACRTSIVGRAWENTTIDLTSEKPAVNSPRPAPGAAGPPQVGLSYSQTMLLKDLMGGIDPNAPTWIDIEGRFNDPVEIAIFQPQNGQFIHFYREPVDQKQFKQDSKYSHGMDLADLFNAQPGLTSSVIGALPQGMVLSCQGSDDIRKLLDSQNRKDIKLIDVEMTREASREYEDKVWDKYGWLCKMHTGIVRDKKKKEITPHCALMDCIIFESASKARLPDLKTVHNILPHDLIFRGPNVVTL
Regarding `CC(C)(O)c1ccccc1CC[C@@H](SCC1(CC(=O)O)CC1)c1cccc(/C=C/c2ccc3ccc(Cl)cc3n2)c1`, the Potency entry is “inactive”.

Take `CC[C@@H](CO)NCCN[C@@H](CC)CO`: the Potency entry was “inactive”.

For the compound `Fc1ccc([C@@H]2CCNC[C@H]2COc2ccc3c(c2)OCO3)cc1`, the Potency entry was “inactive”.

In the case of `Cc1[nH]c(=O)c(C#N)cc1-c1ccncc1`, the Potency result was “inactive”.

On to `CN(C)CCOC(c1ccc(Cl)cc1)c1ccccn1` (stereo not drawn), for which the Potency entry was “inactive”.

`CCOC(=O)c1ncn2c1CN(C)C(=O)c1cc(F)ccc1-2`: the Potency entry is “inactive”.

Turning to `CO/N=C(\C(=O)N[C@@H]1C(=O)N2C(C(=O)O)=C(CSc3nc(=O)c(O)nn3C)CS[C@H]12)c1csc(N)n1`, the Potency entry was “inactive”.

With `NCCCC(N)CC(=O)NCC1NC(=O)C(CO)NC(=O)C(N)CNC(=O)C(C2CCN=C(N)N2)NC(=O)C(=CNC(N)=O)NC1=O` (stereo not drawn) (H-[Dap]S[Dap](ξβ3hOrn)[ΔAla(3-NHCONH2)][X1]; lactam 1-C; configuration not given here), the activity change, negative = inhibition is -2.08% [at 0.757 µM] (inactive).

Regarding `CO[C@H]1C=CO[C@@]2(C)Oc3c(C)c(O)c4c(O)c(c(/C=N/N5CCN(C)CC5)c(O)c4c3C2=O)NC(=O)/C(C)=C\C=C[C@H](C)[C@H](O)[C@@H](C)[C@@H](O)[C@@H](C)[C@H](OC(C)=O)[C@@H]1C`, the Potency entry was “inactive”.

As to `CN(C)c1cc(NC(=O)CNC(C)(C)C)c(O)c2c1C[C@@H]1C[C@H]3[C@H](N(C)C)C(=O)C(C(N)=O)=C(O)[C@@]3(O)C(=O)C1=C2O`, the Potency entry was “inactive”.

With `CCc1ccc(CCOc2ccc(CC3SC(=O)NC3=O)cc2)nc1` (stereo not drawn), the Potency result is “inactive”.

Consider `Clc1ccc(C(c2ccccc2Cl)C(Cl)Cl)cc1` (stereo not drawn), for which the Potency entry was “inactive”.

Take `CN(C)CCC=C1c2ccccc2CCc2ccccc21`: the Potency result was “inactive”.

In the case of `COc1ccccc1OCC(O)COC(N)=O` (stereo not drawn), the Potency entry was “inactive”.

Turning to `CN(C)c1ccc(O)c2c1C[C@H]1C[C@H]3[C@H](N(C)C)C(=O)C(C(N)=O)=C(O)[C@@]3(O)C(=O)C1=C2O`, the Potency entry is “inactive”.

As to `CNCCCC1c2ccccc2C=Cc2ccccc21`, the Potency result was “inactive”.

Regarding `CC(C(=O)O)c1cccc(C(=O)c2ccccc2)c1` (stereo not drawn), the Potency entry is “inactive”.

For the compound `CC(C)C1CCC(C(=O)N[C@H](Cc2ccccc2)C(=O)O)CC1` (stereo partly drawn), the Potency entry was “inactive”.

As to `CNCC[C@@H](Oc1ccccc1C)c1ccccc1`, the Potency entry was “inactive”.

Consider `CNCCC(Oc1ccc(C(F)(F)F)cc1)c1ccccc1` (stereo not drawn), for which the Potency result was “inactive”.

As for `Cc1oncc1C(=O)Nc1ccc(C(F)(F)F)cc1`, the Potency entry was “inactive”.

On to `CCCCN1C[C@H](O)[C@@H](O)[C@H](O)[C@H]1CO`, for which the Potency entry was “inactive”.

For the compound `CN(C)CCc1c[nH]c2ccc(CS(=O)(=O)N3CCCC3)cc12`, the Potency entry was “inactive”.

As for `CN1CCC(=C2c3ccccc3C=Cc3ccccc32)CC1`, the Potency result was “inactive”.

In the case of `Cc1nc2n(c(=O)c1CCN1CCC(c3noc4cc(F)ccc34)CC1)CCC[C@H]2O`, the Potency entry was “inactive”.

Regarding `O=C1C(=O)c2ccccc2C(O)=C1C1CCC(c2ccc(Cl)cc2)CC1` (stereo not drawn), the Potency result is “inactive”.

As for `CNCCCN1c2ccccc2CCc2ccccc21`, the Potency result is “inactive”.

Consider `O=P(O)(O)C(O)(Cc1cccnc1)P(=O)(O)O`, for which the Potency result is “inactive”.

On to `CO/N=C1\CN(c2nc3c(cc2F)c(=O)c(C(=O)O)cn3C2CC2)CC1CN` (stereo not drawn), for which the Potency entry was “inactive”.

For `NC(=O)C(c1ccccc1)(c1ccccc1)[C@@H]1CCN(CCc2ccc3c(c2)CCO3)C1`, the Potency entry was “inactive”.

Turning to `COc1cc2nc(N3CCN(C(=O)c4ccco4)CC3)nc(N)c2cc1OC`, the Potency entry was “inactive”.

Consider `NC(=O)OCC(COC(N)=O)c1ccccc1`, for which the Potency result is “inactive”.

In the case of `COc1ccccc1OCCNCC(O)COc1cccc2[nH]c3ccccc3c12` (stereo not drawn), the Potency entry was “inactive”.

Take `NS(=O)(=O)c1cc2c(cc1Cl)NC=NS2(=O)=O`: the Potency entry is “inactive”.

With `C1N2CN3CN1CN(C2)C3`, the Potency result is “inactive”.

For the compound `CC(=O)O[C@]1(C(C)=O)CC[C@H]2[C@@H]3C=C(C)C4=CC(=O)CC[C@]4(C)[C@H]3CC[C@@]21C`, the Potency result was “inactive”.

On to `CCCC(=O)Nc1ccc(OCC(O)CNC(C)C)c(C(C)=O)c1` (stereo not drawn), for which the Potency entry was “inactive”.

In the case of `Cc1cccc(Nc2ccccc2C(=O)O)c1C`, the Potency result is “inactive”.

In the case of `CCCc1nc2c(C)cc(-c3nc4ccccc4n3C)cc2n1Cc1ccc(-c2ccccc2C(=O)O)cc1`, the Potency entry was “inactive”.
